About 83,000 compounds went through this panel and 20% of them were active in at least one assay; those are over-represented in the sample as a whole.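 In brief: 96-well plates, 48 h treatment, single concentration, percent growth endpoint.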 Activity calls are given as the source filed them. How the source made its calls: active means growth percent below 10; inactive means the rest.
system: CAKI-1 renal; assay: NCI-60 one-dose screen, 48 h (100 = growth as untreated, 0 = no growth, -100 = all killed); settings: 10 µM unless noted

**Q.** For `COc1ccccc1/C=C/C1=C(C)CCC(c2ccccc2OC)C1C` (stereo unspecified), which growth is on record?
**A.** The growth was 2.23% (active).

**Q.** `CN(C)CCOc1nc2c3cc([N+](=O)[O-])ccc3nn2c2ccccc12` was tested. Which growth did it give?
**A.** The growth was 23.6% (inactive).

**Q.** For `COc1ccc(-c2nc(SCCC(C)C)nc(N/N=C(/C)c3ccc(N)cc3)c2C#N)cc1`, which growth is on record?
**A.** The growth was 81.8% (inactive).

**Q.** With `O=C(c1ccccc1)[C@@H](c1ccccc1)[C@]1(O)C(=O)Nc2ccccc21` as the compound, how does the growth read?
**A.** Its growth is 84.6% (inactive).

**Q.** Which growth does the source give for `CCOC(=O)C1=C(c2ccccc2)N=C2SC=C(c3cccc([N+](=O)[O-])c3)N2C1c1ccc(O)cc1` (stereo unspecified) here?
**A.** Its growth is 94.3% (inactive).

**Q.** How did the growth turn out when `Cn1nc(-c2ccc(Cl)cc2)nc2c(=O)n(C)c(=O)nc1-2` was run?
**A.** Its growth is 6.17% (active).

**Q.** For `COC1CC(O)C2=C(CC3C(/C(C)=C\CC=C(C)C)CCC3(C)O2)C1=O` (stereo unspecified), which growth is on record?
**A.** The growth was 107% (inactive).

**Q.** With `COc1cc(C(=O)/C=C/c2c(-c3cccs3)nc3sc(C)cn23)cc(OC)c1OC` as the compound, how does the growth read?
**A.** Its growth is -12.7% (active).

**Q.** For `CSc1nc(N)c2c(n1)NC(c1ccccc1)C1CCc3ccccc3C1=N2` (stereo unspecified), which growth is on record?
**A.** Its growth is 48.2% (inactive).

**Q.** For `COC(=O)c1c(C)nc(C)c2c1C(=O)C(Br)=C(NCCCCO)C2=O`, which growth is on record?
**A.** Its growth is 70.5% (inactive).

**Q.** `C=C(c1ccc(C(=O)O)c(F)c1)c1cc2c(cc1C)C(C)(C)C=CC2(C)C` was tested. Which growth did it give?
**A.** The growth was 81.7% (inactive).

**Q.** With `COc1cc(C2=Nc3c(N)nc(N)nc3NC(c3cccc(Nc4ccnc5cc(C(F)(F)F)ccc45)c3)C2)cc(OC)c1OC` (stereo unspecified) as the compound, how does the growth read?
**A.** Its growth is 58.6% (inactive).

system: A498 renal; assay: as above; settings: 10 µM unless noted

**Q.** How did the growth turn out when `CN1CCN(CCCNC(=O)c2c3c(n4ccccc24)C(=O)c2ncccc2C3=O)CC1` was run?
**A.** The growth was 45.8% (inactive).

**Q.** Which growth does the source give for `CN1CCN(CC(=O)N(C)c2ccc(N=C(c3ccccc3)c3c(O)[nH]c4ccc([N+](=O)[O-])cc34)cc2)CC1` here?
**A.** Its growth is 66.7% (inactive).

**Q.** With `CCCCCCCCNc1ncnc2c1ncn2Cc1nnc2c3ccccc3c(Cl)nn12` as the compound, how does the growth read?
**A.** Its growth is 69.8% (inactive).

**Q.** For `CC/C(=C(/c1ccc(Cl)cc1)c1ccc(OCCCN(C)C)cc1)c1ccc(OC)cc1`, which growth is on record?
**A.** Its growth is 76.3% (inactive).

**Q.** How did the growth turn out when `CCN(CC)CCCNC(=O)c1c2c(n3ccccc13)C(=O)c1ncccc1C2=O` was run?
**A.** The growth was -73% (active).

**Q.** Which growth does the source give for `CCCn1cnc2c(c1=N)C(c1ccc(Cl)cc1)c1sc3c(F)cccc3c1O2` (stereo unspecified) here?
**A.** The growth was 94.7% (inactive).

**Q.** Which growth does the source give for `Cc1ccc(C23CCC(=O)N2CCc2cncn23)cc1` (stereo unspecified) here?
**A.** The growth was 96.8% (inactive).

**Q.** For `O=C(COc1ccc(/C=C2\Oc3ccccc3C2=O)cc1)Nc1nccs1`, which growth is on record?
**A.** Its growth is 116% (inactive).

**Q.** `Cc1c(C(=O)C(SC(=S)N2CCOCC2)SC(=S)N2CCOCC2)nnn1-c1ccc([N+](=O)[O-])cc1` was tested. Which growth did it give?
**A.** The growth was 128% (inactive).

**Q.** Which growth does the source give for `O=[N+]([O-])c1ccc(Oc2cccc3c(Oc4ccc([N+](=O)[O-])cc4[N+](=O)[O-])cccc23)c([N+](=O)[O-])c1` here?
**A.** Its growth is 108% (inactive).

**Q.** With `CN(C)CCOc1ccc(/C(=C(/CCCCCCCCCC[P+](c2ccccc2)(c2ccccc2)c2ccccc2)c2ccccc2)c2ccccc2)cc1` as the compound, how does the growth read?
**A.** The growth was -92.9% (active).

**Q.** How did the growth turn out when `CC1(C)CC[C@]2(CO)CC[C@]3(C)C(=CC[C@@H]4[C@@]5(C)CCNCC(C)(C)[C@@H]5CC[C@]43C)[C@@H]2C1` was run?
**A.** The growth was 84.2% (inactive).

**Q.** For `O=c1oc2ccccc2cc1-c1nn(-c2ccccc2)cc1/C=N/Nc1nc(-c2ccccc2)c(N=Nc2ccccc2)s1`, which growth is on record?
**A.** Its growth is 70.2% (inactive).

**Q.** `COc1cc(/C=C2\CN(S(=O)(=O)c3ccc(C)cc3)C/C(=C\c3cc(CN4CCCC4)c(O)c(OC)c3)C2=O)cc(CN2CCCC2)c1O` was tested. Which growth did it give?
**A.** The growth was 40.9% (inactive).

**Q.** `Nc1ccc(Cl)c2c(=O)c3ccccc3[nH]c12` was tested. Which growth did it give?
**A.** The growth was 69.3% (inactive).

**Q.** For `COC(=O)c1sc(-c2ccc(C)cc2)cc1O`, which growth is on record?
**A.** The growth was 98.5% (inactive).

**Q.** Which growth does the source give for `CCOC(=O)CSc1nc2sc3c(c2c(=O)n1-c1ccccc1)CCCCC3` here?
**A.** The growth was 105% (inactive).

**Q.** `O=C1NCCS(=O)(=O)/C1=C\C=C\c1cccc(C(F)(F)F)c1` was tested. Which growth did it give?
**A.** Its growth is 56.9% (inactive).

**Q.** For `COc1cccc2cc(N(C)c3ncnc4ccccc34)ccc12`, which growth is on record?
**A.** The growth was -7.44% (active).

**Q.** For `Cc1[nH]c(C(=O)Nc2ccc(C(N)=O)cc2OC(C)C)c(Cl)c1Cl`, which growth is on record?
**A.** The growth was 84.3% (inactive).

**Q.** Which growth does the source give for `Nc1nc(N)c2c(n1)NC(c1cccc(Nc3ccnc4cc(C(F)(F)F)ccc34)c1)CC(c1ccc(Cl)cc1)=N2` (stereo unspecified) here?
**A.** The growth was 82% (inactive).

**Q.** Which growth does the source give for `COC1=C(OC)C(=O)C(CCCCCCCCCCO)=C(C)C1=O` here?
**A.** The growth was 103% (inactive).

**Q.** For `O=C1c2c(c3c4cccnc4[nH]c3c3ccc4ccccc4c23)C(=O)N1O`, which growth is on record?
**A.** The growth was 84.7% (inactive).

**Q.** With `CCN1CCN(C(=O)[C@]23CC[C@@H](C)[C@H](C)[C@@H]2C2=CC[C@@H]4[C@@]5(C)C/C(=C/c6ccncc6)C(=O)C(C)(C)[C@@H]5CC[C@@]4(C)[C@]2(C)CC3)CC1` as the compound, how does the growth read?
**A.** The growth was -10.5% (active).

— PubChem BioAssay (NCI)
